Common to all, as to assay: NCI-60 one-dose screen, 48 h (100 = growth as untreated, 0 = no growth, -100 = all killed)
Common to all, as to settings: 10 µM unless noted

In test [1] the test system is HCT-15 colon.
In test [2] the test system is HT29 colon.
The subject of test [3] is SNB-75 CNS.
In test [4] the test system is SNB-19 CNS.
Test [5] concerns U251 CNS.
Test [6] deals with PC-3 prostate.
Test [7] deals with UACC-62 melanoma.
Test [8] relates to SK-MEL-28 melanoma.
Test [9] concerns SK-MEL-2 melanoma.
For test [10], the system named is SN12C renal.
For test [11], the system named is UO-31 renal.
For test [12], the system named is TK-10 renal.
The subject of test [13] is ACHN renal.
Test [14] relates to CAKI-1 renal.
Test [15] deals with A498 renal.
Test [16] relates to CCRF-CEM leukemia.
Test [17] concerns MOLT-4 leukemia.
The test system of test [18] is SK-MEL-5 melanoma.
Test [19] deals with LOX IMVI melanoma.
The subject of test [20] is EKVX NSCLC.

Each structure is given as a SMILES string. About 83,000 compounds went through this panel and 20% of them were active in at least one assay; those are over-represented in the sample as a whole.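 Growth was measured after 48 h exposure to one concentration of compound in 96-well plates. Values under 10 count as active.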 Unmarked numbers belong to inactive results. Active and inactive are the calls of the source.

`Clc1ccc(Nc2ccnc(N3CCN(c4ccnc5cc(Cl)ccc45)CC3)n2)cc1`: the growth in [1] is 20.4%; in [2], 32.2%; in test [3], 27.7%; in [4] it was 58.2%; in test [5] it was 51.9%; in test [6] it was 37.7%. For the same compound, the growth in test [7] was 31.3%; in [8], 63.8%; in [9] it was 73.7%; in test [10], 51.4%; in [11] it was -8.75% (active); in test [12] it was 60.9%. Moreover, the growth in [13] was 41.9%; in test [14], 34.8%; in test [15], -1.58% (active); in test [16] it was 38.4%; in [17] it was 31.9%.
As for `Cc1ccccc1-c1cc(-c2ccc(Br)s2)[nH]c(=O)c1C#N`, the growth is 98.7% in test [1]; 112% in test [2]; 92.3% in test [3]; 103% in test [4]; 106% in test [5]; 93.1% in [18]. Further, the growth was 92.3% in test [7]; 94.2% in test [19]; 108% in test [8]; 113% in test [9]; 85.6% in test [20]; 102% in test [10]. For the same compound, the growth in test [11] was 83.3%; in [12], 109%; in test [13] it was 101%; in test [14] it was 88.1%; in test [16] it was 106%; in [17], 92.7%.
As to `Cc1ccc2c(c1)c(Sc1ccc(C(=O)NO)cc1)c1n2CN(C)CC1`, the growth in [1] is 58.7%; in test [2] it was 25.6%; in test [3] it was 17.8%; in test [4], 31%; in [5], 2.16% (active); in test [6], -3.93% (active). Further, the growth in test [7] is -1.71% (active); in test [19], -33.1% (active); in [8], 7.31% (active); in test [9], 7.15% (active); in test [10] it was 9.16% (active); in [11], 45.9%. The growth in test [13] is 26.8%; in [14], 62.9%; in test [15], 6.35% (active); in test [16], -5.94% (active); in test [17], -10.5% (active).
With `Nc1nc(N)c(C=Nc2ccc(Br)cc2)c(Nc2ccc(Br)cc2)n1`, the growth was 88.5% in test [1]; 101% in [2]; 91.3% in test [3]; 99.8% in test [4]; 95.1% in [5]; 108% in [18]. For the same compound, the growth is 87% in test [7]; 81% in test [19]; 106% in test [8]; 108% in test [9]; 86.4% in [20]; 99.2% in test [10]. For the same compound, the growth in test [11] is 75.2%; in test [12], 127%; in test [13] it was 73.3%; in test [14] it was 69.2%; in test [15] it was 83.1%; in test [16] it was 81.1%. The growth in test [17] is 64.7%.
For the compound `Cc1ccc(S(=O)(=O)N(c2ccc(Cl)cc2)c2ccc(Br)cc2C(=O)O)cc1`, the growth in [1] was 100%; in test [2], 107%; in test [3], 97.2%; in test [4], 99.9%; in [5], 95.8%; in test [6] it was 96.7%. In addition, the growth in test [7] was 105%; in [8] it was 119%; in test [9], 107%; in test [10], 99.4%; in test [11], 91.4%; in test [13], 105%. Also, the growth is 102% in [14], 111% in test [15], 102% in test [16] and 98.5% in test [17].
As to `Cc1ccc(C(=O)Nc2ccccc2N)cc1`, the growth in test [1] was 88%; in [2], 79.4%; in test [3] it was 82.8%; in test [4], 81.9%; in test [5], 74.8%; in test [6] it was 70.9%. For the same compound, the growth in test [7] was 52.1%; in test [19], 89.5%; in test [9] it was 57.5%; in [10] it was 64%; in test [11], 37.4%; in test [13] it was 87.7%. For the same compound, the growth is 93.7% in [14], 54.9% in [15], 4.67% (active) in test [16] and 30.9% in [17].
On to `COc1ccc(C(=O)COc2cccc(/C=C3\CSc4ccc(C)cc4C3=O)c2)cc1`, for which the growth in test [1] is 84.8%; in test [2], 101%; in test [3], 95%; in test [4], 97%; in [5] it was 97%; in test [18], 88.2%. The growth was 75.2% in test [7]; 74.2% in test [19]; 120% in [8]; 79.5% in test [9]; 106% in [20]; 91.7% in test [10]. Moreover, the growth was 78.5% in test [11]; 101% in test [12]; 101% in [13]; 91.6% in test [14]; 112% in test [15]; -9.38% (active) in test [16]. In test [17], the growth was -7.35% (active).
As to `Cn1c2ccc(Cl)cc2c2nn(C(=O)c3ccccc3)c(=O)nc21`, the growth was 96.7% in test [1]; 108% in [2]; 88.3% in test [3]; 105% in test [4]; 103% in test [5]; 93.2% in test [6]. Also, the growth in [7] was 107%; in [19], 98.1%; in test [8], 125%; in test [9] it was 100%; in test [11], 71.9%; in test [13], 95.2%. Besides, the growth was 112% in test [15], 96% in test [16] and 99% in test [17].
As for `Clc1ccc2c(c1)C[C@H]1C[C@@H](c3cccs3)N2O1`, the growth in test [1] is 97.2%; in [2] it was 111%; in test [3], 101%; in [4] it was 114%; in [5] it was 93.7%; in test [18], 99.5%. The growth is 105% in [7]; 93.2% in [19]; 110% in [8]; 113% in test [9]; 83.2% in test [20]; 106% in test [10]. Moreover, the growth in test [11] is 93.4%; in test [12], 104%; in test [13] it was 104%; in test [14], 94.4%; in test [15], 77.1%; in [16] it was 100%. The growth in test [17] is 89.3%.

Source of the values: PubChem BioAssay (NCI).
